{
  "source": "PubChem BioAssay AID651635",
  "about": "(National Center for Advancing Translational Sciences (NCATS), 2012)",
  "note": "About 1,900 (0.47%) of roughly 400,000 compounds were called active. Inconclusive results (about 14%) are left out. Calls come from the whole dose curve; as a rule, active = well fitted cell-killing curve with a large enough effect; inconclusive = small, poorly fitted or top-dose-only effect, or effect the other way; inactive = no such curve, though single readings can be large or run the other way. The entries come from a sample that favours actives as a whole. Potency is the fitted concentration of half-maximal effect.",
  "data": [
    {"experiment": "Viability Counterscreen for Primary qHTS for Inhibitors of ATXN expression; note: nearly all actives have a fitted effect of over 40% in size", "conditions": "S2 cells (HEK-293 line with an ATXN2-luciferase reporter) viability, CellTiter-Fluor protease fluorescence, 24 h; series mostly up to 56.7 µM; activity change, negative = cytotoxicity: at the top concentration", "source_text": "Spinocerebellar ataxia type 2 (SCA2) is a multisystem neurodegenerative disease caused by a dominantly-acting mutation leading to expansion of a polyQ domain in the ataxin-2 protein (ATXN2). SCA2 patients develop progressive ataxia and later lose function in other neuronal systems. Prominent parkinsonian signs develop in some patients. Similar to many neurodegenerative disorders, no symptomatic or disease-modifying treatments are known.\nThe primary objective of the proposed research is to identify compounds inhibiting ATXN2 expression and to test them for efficacy in SCA2 mouse models. To this end, we have developed a cell-based assay paired with an in vivo mouse model using identical luciferase expression constructs. This approach takes advantage of an ATXN2-luciferase transgene, with the luciferase gene flanked by the upstream and downstream portions of the ATXN2 gene. This primary assay was tested against the NIH Molecular Libraries Small Molecule Repository (MLSMR).\nNIH Chemical Genomics Center [NCGC]\nNIH Molecular Libraries Probe Centers Network [MLPCN]\nAssay Submitter (PI): Daniel Scoles, University of Utah\nPROTOCOL TABLE (as described by Inglese J, Shamu CE and Guy RK. 2007)\nSEQUENCE No. (e.g., 1, 2, 3, etc.); […] (e.g., Cells, Incubation, Reagent, etc.); VALUE; DESCRIPTION.\n1; Cells; 4 uL; white, solid bottom, 1536-well Greiner assay plate.\n2; Incubation; 2 hr; 37 degree C in 5% humidified CO2.\n3; Compounds; 23 nL; Kalypsis pintool (Wako USA) equipped with a 1536-well pin head.\n4; Incubation; 24 hr; 37 degree C in 5% humidified CO2.\n5; Reagent; 1 uL; Gly-Phe-7-Amino-4-trifluoromethylcoumarin.\n6; Incubation; 30 min; 37 degree C in 5% humidified CO2.\n7; Detection; Fluorescence; ViewLux plate reader (PerkinElmer).\n8; Reagent; 3 uL; SteadyGlo luciferase solution (Promega).\n9; Incubation; 5 min; room temperature.\n10; Detection; Luminescence; ViewLux plate reader (PerkinElmer).\nNOTES (numbers refer to Sequence numbers above)\n1. S2 cells expressing ATXN2-luciferase reporter were suspended in phenol-red free DMEM and dispensed in assay plates using a Multidrop Combi dispenser (Thermo Fisher Scientific).\n2. Assay plates were incubated. Evaporation was prevented by covering assay plates with metal lids containing holes to allow gas diffusion.\n3. […] Vehicle-only plates, with DMSO being pin-transferred to columns 5-48, were inserted uniformly at the beginning and the end of each library to monitor and record any shifts in assay performance.\n5. 125 uM Gly-Phe-7-Amino-4-trifluoromethylcoumarin (MP Biomedicals) working concentration was used at a final concentration of 25 uM.\n7. To assess cell viability; the assay plates were read using the ViewLux high-throughput CCD imager (PerkinElmer), wherein single end-point fluorescence measurement was acquired (excitation 405/10; emission 540/25 nm).\n8. Detection reagent SteadyGlo Luciferase (Promega) was added to the assay plate.\n10. Luminescence is then measured on the ViewLux imager equipped with a clear emission filter using a 2 sec exposure. All screening operations were performed on a fully integrated robotic system (Kalypsys) containing one RX-130 and two RX-90 anthropomorphic robotic arms (Staubli).\nInglese J, Shamu CE and Guy RK, Reporting data from high throughput screening of small molecule libraries, Nature Chemical Biology, 2007, 3(8): 438-441. doi.org/10.1038/nchembio0807-438.", "values": [
      {"smiles": "CCOC(=O)c1scc(-c2ccccc2)c1S(=O)(=O)Nc1ccccc1F", "activity change, negative = cytotoxicity": "-31.3% (inactive)"},
      {"smiles": "COc1ccc(NC(=O)C2(C)Cc3c(-c4cccc(NC(C)=O)c4)ccnc3O2)cc1OC", "note": "(stereo not given)", "activity change, negative = cytotoxicity": "-26.5% (inactive)"},
      {"smiles": "CCCCc1c(-c2ccc(Br)cc2)ncn1CCc1ccccc1OC", "Potency": "15.8 µM (active)"},
      {"smiles": "O=c1ccc2c(-c3ccccc3S(=O)(=O)O)c3ccc(O)c(O)c3oc-2c1O", "Potency": "10 µM (active)"},
      {"smiles": "CCCCC(=O)N(C)c1c(CC)nc2c(OCc3ccc(Cl)cc3Cl)cccn12", "activity change, negative = cytotoxicity": "-11.9% (inactive)"},
      {"smiles": "Cc1cc(-c2ccnc(-n3ncc(C(=O)NCCc4ccncc4)c3C)n2)c(C)s1", "activity change, negative = cytotoxicity": "-10.8% (inactive)"},
      {"smiles": "CC(=O)c1ccc(Nc2nc(C(N)c3ccccc3)cs2)cc1", "note": "(stereo not given)", "activity change, negative = cytotoxicity": "-21.7% (inactive)"},
      {"smiles": "CC(C(=O)O)c1ccc(C2CCCCC2)c2ccccc12", "note": "(stereo not given)", "activity change, negative = cytotoxicity": "-15.4% (inactive)"},
      {"smiles": "Nc1cccc(OCCCCCOc2cccc(N)c2)c1", "activity change, negative = cytotoxicity": "-35% (inactive)"},
      {"smiles": "Cc1cc(C)cc(CN2CCc3nnc(C(NS(C)(=O)=O)C(C)C)n3CC2)c1", "note": "(stereo not given)", "activity change, negative = cytotoxicity": "-15.6% (inactive)"},
      {"smiles": "O=C(CN1C(=O)COc2ccc(S(=O)(=O)N3CCCCCC3)cc21)N1CCN(c2cccc(C(F)(F)F)c2)CC1", "activity change, negative = cytotoxicity": "11.2% (inactive)"},
      {"smiles": "C=CCC[C@H](CCCCC)OC(=O)/C=C/[C@H](O)[C@@H](O)C[C@@H](O)CC=C", "activity change, negative = cytotoxicity": "-36.7% (inactive)"},
      {"smiles": "CN(C)c1nccc(NCc2ccccc2)c1C#N", "activity change, negative = cytotoxicity": "15.7% (inactive)"},
      {"smiles": "NC(=O)CSc1oc(-c2cccs2)nc1S(=O)(=O)c1ccccc1", "activity change, negative = cytotoxicity": "-24.8% (inactive)"},
      {"smiles": "CCOc1ccc(NC(=O)CSc2nncn2C)cc1", "activity change, negative = cytotoxicity": "21.1% (inactive)"},
      {"smiles": "c1ccc(CN2CCN(Cc3ccc4c(c3)CN(Cc3c[nH]c5ccccc35)CCO4)CC2)nc1", "activity change, negative = cytotoxicity": "-13.5% (inactive)"},
      {"smiles": "COc1cccc(NC(=O)Nc2ccc(F)cc2)c1", "activity change, negative = cytotoxicity": "-34.2% (inactive)"},
      {"smiles": "COc1ccccc1-c1ccnc(-n2ncc(C(=O)NCCc3ccncc3)c2C)n1", "activity change, negative = cytotoxicity": "-6.5% (inactive)"},
      {"smiles": "C[C@@H]1CCC[C@H](C)N1CCCC(O)(c1ccccc1)c1ccccn1", "note": "(stereo not given in full)", "activity change, negative = cytotoxicity": "-7.16% (inactive)"},
      {"smiles": "O=C(COC(=O)CCc1c[nH]c(=O)[nH]1)Nc1ccccc1Cl", "activity change, negative = cytotoxicity": "-9.43% (inactive)"},
      {"smiles": "CCS(=O)(=O)c1ncc(N(Cc2ccc(F)cc2)Cc2ccco2)c(C(=O)Nc2cc(C)ccc2C)n1", "activity change, negative = cytotoxicity": "-15.9% (inactive)"},
      {"smiles": "COc1ccc2nc(-c3ccccn3)ccc2c1", "activity change, negative = cytotoxicity": "-31.3% (inactive)"},
      {"smiles": "O[C@H]1CN(Cc2cccs2)[C@@H](c2ccc(Cl)cc2)C[C@@H]1n1cc(C2CC2)nn1", "activity change, negative = cytotoxicity": "-13.8% (inactive)"},
      {"smiles": "Cc1ccc(C)c(C(O)c2ncc(-c3cccc4ccccc34)[nH]2)c1", "note": "(stereo not given)", "activity change, negative = cytotoxicity": "-33.6% (inactive)"},
      {"smiles": "CC[C@H](C)CCCCC(=O)N[C@@H](CCN)C(=O)N[C@H](C(=O)N[C@@H](CCN)C(=O)N[C@H]1CCNC(=O)[C@@H]([C@H](C)O)NC(=O)[C@H](CCN)NC(=O)[C@H](CCN)NC(=O)[C@H](CC(C)C)NC(=O)[C@@H](CC(C)C)NC(=O)[C@H](CCN)NC1=O)[C@@H](C)O", "activity change, negative = cytotoxicity": "-16% [at 25.4 µM] (inactive)"},
      {"smiles": "CCOC(=O)[C@]12CCC=C1N(Cc1cccc3ccccc13)C(=O)[C@H](CC(=O)NCc1cccc(C(F)(F)F)c1)C2", "activity change, negative = cytotoxicity": "-37.5% (inactive)"},
      {"smiles": "CC(C)N=C1CCCC1C(=S)SSC(=S)C1CCCC1=NC(C)C", "note": "(stereo not given)", "Potency": "0.282 µM (active)"},
      {"smiles": "CC(C)c1cccc(C(C)C)c1Nc1cn[nH]c1", "activity change, negative = cytotoxicity": "-36.2% (inactive)"},
      {"smiles": "COc1cccc(NC(=O)c2ccc3c(SCC(=O)O)c4c(nc3c2)CCCC4)c1", "activity change, negative = cytotoxicity": "-24% (inactive)"},
      {"smiles": "O=C(/C=C/Sc1ncn[nH]1)c1ccc(Cl)cc1", "Potency": "25.1 µM (active)"},
      {"smiles": "Cc1ccc(CN2CC(N3CCC(Cc4ccccc4)CC3)CS2(=O)=O)cc1", "note": "(stereo not given)", "activity change, negative = cytotoxicity": "-41.7% (inactive)"},
      {"smiles": "Cc1nc2c(OCc3ccc(Cl)cc3Cl)cccn2c1N(C)CC1CC1", "Potency": "20 µM (active)"},
      {"smiles": "O=C(OCCN1CCOCC1)c1cccnc1Nc1cccc(C(F)(F)F)c1", "activity change, negative = cytotoxicity": "-5.42% (inactive)"},
      {"smiles": "OC(c1ccc(F)cc1)c1ncc(-c2cccc(C(F)(F)F)c2)[nH]1", "note": "(stereo not given)", "activity change, negative = cytotoxicity": "-35.2% (inactive)"},
      {"smiles": "COC(=O)c1ccc(CN2C(=O)C(Cc3ccccc3)ON=C2c2ncccc2C)o1", "note": "(stereo not given)", "activity change, negative = cytotoxicity": "-17.5% (inactive)"},
      {"smiles": "Cc1ccc2nc(NC(=O)c3nc(SCc4ccccc4F)ncc3Cl)sc2c1", "activity change, negative = cytotoxicity": "-29.2% (inactive)"},
      {"smiles": "COC(=O)c1nc(NC(=O)c2ccccc2)n[nH]1", "activity change, negative = cytotoxicity": "-13.5% (inactive)"},
      {"smiles": "CCOC(=O)C1=C(c2ccc(OC)cc2)C(=O)c2ccccc2C1=O", "Potency": "6.31 µM (active)"},
      {"smiles": "CCc1nc2c(OCCOc3ccccc3)cccn2c1N(C=O)Cc1ccc(OC)cc1", "activity change, negative = cytotoxicity": "-32% (inactive)"},
      {"smiles": "O=C(O)c1ccccc1/C=N/Nc1ccc(S(=O)(=O)Nc2ccc(Cl)cc2)cc1[N+](=O)[O-]", "activity change, negative = cytotoxicity": "-23.7% (inactive)"},
      {"smiles": "CO[C@H]1[C@@H](O)[C@H](N)[C@@H](O[C@H]2O[C@H]([C@H](C)N)CC[C@H]2N)[C@H](O)[C@@H]1N(C)C(=O)CN", "activity change, negative = cytotoxicity": "6.53% (inactive)"},
      {"smiles": "COCCSc1nnc(NC(=O)CCS(=O)(=O)Cc2ccccc2)s1", "activity change, negative = cytotoxicity": "-32.4% (inactive)"},
      {"smiles": "O=C(CCl)Nc1ccc(Sc2ccc(NC(=O)CCl)cc2)cc1", "Potency": "11.2 µM (active)"},
      {"smiles": "N#Cc1ccc(Oc2cc(C(F)(F)F)nc(-c3ccccn3)n2)cc1", "activity change, negative = cytotoxicity": "-38.9% (inactive)"},
      {"smiles": "COc1ccccc1OCCNCC(O)COc1cccc2[nH]c3ccccc3c12", "note": "(stereo not given)", "Potency": "28.2 µM (active)"}
    ]}
  ]
}
